MCF10A rereplic: A quantitative high throughput screen for small molecules that induce DNA re-replication in MCF 10a normal breast cells; hit rate 2.9% among 350,000; Potency, µM (titrated, usually from 46.1 µM), for the others: top-dose activity, positive = re-replication, most hits filed as activators; MCF 10A DNA re-replication, Hoechst nuclear intensity, 48 h; further: potency means the concentration at half of the fitted maximal effect; % of control where 0% means no effect; nearly all actives have a fitted effect of over 50% in size
KB-3-1 cytotox: qHTS assay for MDR1-selective chemotherapeutics: Primary screen using the parental adenocarcinoma cell KB-3-1 | hit rate 1.4% among 400,000 | KB-3-1 viability, CellTiter-Glo ATP luminescence, 72 h | Potency, µM (top dose mostly 46.1 µM), actives largely listed as cytotoxic; further: potency means the concentration at half of the fitted maximal effect; on the % scale 0 is the no-effect control and ±100 the full control effect; nearly all actives have a fitted effect of over 60% in size
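KB-3-1 parental drug-naive adenocarcinoma cells in DMEM/10% FBS, incubated 72 h at 37 C with pin-transferred compounds across a concentration series. Viability by CellTiter-Glo luminescence; concentration-response curves fitted after normalization.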
KCNH2 3.1 block: qHTS for Inhibitors of KCHN2 3.1: Mutant qHTS | hit rate 0.95% among 340,000 | AID 720553, 2013 | Potassium voltage-gated channel subfamily H member 2, brain isoform KCNH2 3.1 (human) | activity change, % (tested at about 1.8 µM) | U2OS KCNH2 3.1, thallium flux FluxOr; active compounds read low;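 active means maximum activity change below -70%; inconclusive means maximum activity change from -70% to -50%; inactive means maximum activity change above -50%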;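 further: thallium influx rate constant from kinetic fluorescence after stimulation buffer; on the % scale 0 is the no-effect control and ±100 the full control effect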
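Normalized rate constant (relative to positive and negative DMSO controls) derived from a 2 min kinetic fluorescence read after stimulation; U2OS cells expressing the 3.1 isoform via virus at 1.77 x 10^8 /mL.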
KCNH2 WT inh: qHTS for Inhibitors of KCHN2 3.1: Wildtype qHTS; Voltage-gated inwardly rectifying potassium channel KCNH2 (Homo sapiens), Q12809; U2OS, BacMam KCNH2, thallium flux FluxOr; active compounds read low; activity change, % at 1.84 µM; hit rate 0.37% among 340,000;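 active means maximum activity change below -70%; inconclusive means maximum activity change between -70% and -50%; inactive means maximum activity change above -50%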; further: on the % scale 0 is the no-effect control and ±100 the full control effect
Target sequence (Q12809 whole entry, looked up): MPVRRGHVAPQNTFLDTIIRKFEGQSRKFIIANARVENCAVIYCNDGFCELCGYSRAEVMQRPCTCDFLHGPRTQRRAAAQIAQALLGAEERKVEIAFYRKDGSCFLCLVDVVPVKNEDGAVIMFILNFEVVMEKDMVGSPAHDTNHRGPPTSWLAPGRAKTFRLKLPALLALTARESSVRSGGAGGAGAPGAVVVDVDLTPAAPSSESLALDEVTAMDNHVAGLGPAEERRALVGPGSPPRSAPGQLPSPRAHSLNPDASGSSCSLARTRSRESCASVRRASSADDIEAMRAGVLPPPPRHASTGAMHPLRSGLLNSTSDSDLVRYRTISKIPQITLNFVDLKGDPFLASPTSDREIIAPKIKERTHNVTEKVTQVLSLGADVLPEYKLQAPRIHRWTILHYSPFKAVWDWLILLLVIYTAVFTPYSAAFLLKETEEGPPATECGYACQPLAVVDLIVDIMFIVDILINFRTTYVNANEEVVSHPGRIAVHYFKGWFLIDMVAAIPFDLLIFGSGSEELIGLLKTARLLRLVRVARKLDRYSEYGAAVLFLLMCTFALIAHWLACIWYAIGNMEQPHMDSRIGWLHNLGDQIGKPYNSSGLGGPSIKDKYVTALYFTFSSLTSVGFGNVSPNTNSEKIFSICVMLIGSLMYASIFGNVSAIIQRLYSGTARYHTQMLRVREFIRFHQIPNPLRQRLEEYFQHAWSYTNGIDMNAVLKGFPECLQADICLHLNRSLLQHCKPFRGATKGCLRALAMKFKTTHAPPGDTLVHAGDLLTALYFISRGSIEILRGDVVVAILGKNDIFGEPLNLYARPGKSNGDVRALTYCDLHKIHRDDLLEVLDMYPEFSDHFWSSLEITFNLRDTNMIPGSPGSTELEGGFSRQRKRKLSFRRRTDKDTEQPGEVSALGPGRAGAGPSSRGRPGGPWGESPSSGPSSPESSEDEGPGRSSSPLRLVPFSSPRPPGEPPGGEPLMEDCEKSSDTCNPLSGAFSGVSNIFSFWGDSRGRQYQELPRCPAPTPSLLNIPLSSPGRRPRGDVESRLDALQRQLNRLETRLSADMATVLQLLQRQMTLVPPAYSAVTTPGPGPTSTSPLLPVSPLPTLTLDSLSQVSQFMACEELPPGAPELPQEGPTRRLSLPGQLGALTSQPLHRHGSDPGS
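U2OS cells were transduced with wild-type KCNH2 virus (2.03 x 10^8 / mL) for 4 h at room temperature, then cultured overnight at 37 C. Thallium flux was read with FluxOr dye. Rate constants were normalized to DMSO controls.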
SW480 rereplic: A quantitative high throughput screen for small molecules that induce DNA re-replication in SW480 colon adenocarcinoma cells; SW480 DNA re-replication, Hoechst DNA content imaging, 48 h; Potency, µM (doses to about 46.1 µM), for inactives: top-dose re-replication activation, most hits filed as activators; hit rate 1.8% among 340,000; AID 624297, 2012; further: potency means the concentration at half of the fitted maximal effect; % of control where 0% means no effect; nearly all actives have a fitted effect of over 55% in size
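Per well, 250 cells were exposed to pinned compound for 48 hr. Nuclear DNA was visualised with Hoechst (40 min, 37 C) and total object intensity recorded by fluorescence scanning.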
KB-V1 cytotox: qHTS assay for MDR1-selective chemotherapeutics: Primary screen using the drug-selected MDR subline cells KB-V1; KB-V1 MDR cells viability, CellTiter-Glo, 72 h; Potency, µM (top dose mostly 46.1 µM), usual class: cytotoxic; hit rate 3.4% among 400,000; AID 1347076, 2019; further: potency means the concentration at half of the fitted maximal effect; on the % scale 0 is the no-effect control and ±100 the full control effect; nearly all actives have a fitted effect of over 60% in size
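Cytotoxicity via CellTiter-Glo luminescence after 72 h compound exposure at 37 degrees C. Cells: drug-selected KB-V1 line, DMEM phenol-red free plus 10% FBS. Compounds tested at multiple concentrations; normalized data fitted to concentration-effect curves.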
Starred values were filed as active, the others as inactive; i = inactive; ? = inconclusive; / = no result given. An excerpt weighted towards active compounds, which were near 7.6% of everything screened. Unless noted, the call rests on the fitted dose curve; in most records, active means well fitted curve in the direction sought with a large enough effect; inconclusive means small, poorly fitted or top-dose-only effect, or another doubt; inactive means no such curve, though single readings can be large; an effect the other way counts as inactive or inconclusive.

SMILES	MCF10A rereplic	KB-3-1 cytotox	KCNH2 3.1 block	KCNH2 WT inh	SW480 rereplic	KB-V1 cytotox
CCOc1ccc2nc(SCC(=O)c3ccc(C)s3)sc2c1	3%	i	2	3	-3%	i
C=CCOc1ccc(C(=O)Nc2ccccc2C(=O)NCc2cccnc2)cc1	?	5.2µM*	-12	-12	?	3.7µM*
COc1ccc2sc(N(CCCN(C)C)C(=O)c3ccc(S(=O)(=O)N4CCCc5ccccc54)cc3)nc2c1	?	i	-10	0	?	21µM*
CN(C)CCN(Cc1ccccc1)C(=O)[C@H](Cc1ccccc1)N1C(=O)c2ccccc2C1=O	3%	i	0	2	-9%	?
CCN1CCN(CCNC(=O)c2ccc(/C=C3\Sc4ccccc4N(Cc4ccccc4F)C3=O)cc2)CC1	13µM*	i	-8	12	18µM*	?
COC(=O)C1=C(CS(=O)(=O)c2ccc(OC)cc2)NC(=O)NC1c1ccccc1 (centres undefined)	0%	i	23	-10	1%	i
CCSc1nnc(NC(=O)CSc2nc3c(c(=O)n2C)SC(C)C3)s1 (centres undefined)	-4%	i	1	3	3%	2.9µM*
Cn1nc([N+](=O)[O-])nc1Sc1nnc(-c2ccccc2)o1	?	?	1	12	4.1µM*	i
O=C(Nc1ccccc1)C1=C[C@@H](C2CC2)C[C@@H](OCCCCO)O1	-8%	i	11	3	-11%	7.3µM*
CC(OC(=O)c1c2c(nc3ccccc13)/C(=C\c1ccc3c(c1)OCO3)CCC2)C(=O)Nc1ccc(S(N)(=O)=O)cc1 (centres undefined)	3.3µM*	i	0	4	21µM*	i
COCCCNC(=O)CSc1nc2ccccc2c(=O)n1CCCN1CCCCC1	-7%	i	0	-12	-14%	i
CN(c1ccc(C(=O)N/N=C/c2cccc([N+](=O)[O-])c2)cc1)S(=O)(=O)c1ccccc1	?	i	-23	11	?	i
O=C(Cn1c(=O)n(Cc2ccc(F)cc2)c(=O)c2sc3ccccc3c21)NCc1ccccc1	/	i	/	/	/	i
O=C(CN1CCNCC1)NC1CCCCC1	-1%	/	/	/	-3%	/
Cn1c(=O)n(C)c2cc(NS(=O)(=O)c3ccc(Cl)cc3)c(NCc3ccccc3)cc21	/	?	/	/	/	i
Cc1cccc2c1-c1sc(C(=O)NCCCN3CCC(C)CC3)cc1CO2	23µM*	?	-75*	11	29µM*	i
Cc1ccc(C2=NN3C(C2)c2ccccc2OC32C(=O)Nc3ccccc32)cc1 (centres undefined)	?	i	-7	8	6%	i
Cc1c(Cl)c([N+](=O)[O-])nn1CCCC(=O)Nc1sc2c(c1C(N)=O)CCC(C)C2 (centres undefined)	-2%	i	-2	12	-2%	i
COc1cc(-c2cc(O)c(-c3ccc4ccccc4n3)c(=O)[nH]2)cc(OC)c1OC	12µM*	?	-19	-8	21µM*	?
Fc1ccc(-c2nc3ccncc3[nH]2)cc1	-5%	i	2	11	-2%	i
Cc1sc2ncnc(N3CCN(C(=O)c4ccco4)CC3)c2c1C	?	?	1	i	-1%	18µM*
CN(C)c1ccc(Nc2cc(Cl)ncn2)cc1	6%	i	10	-5	-14%	i
